The values that follow come from PubChem BioAssay AID2384 (Southern Research Specialized Biocontainment Screening …, 2010).

About 1,100 (48%) of roughly 2,300 compounds were called active. The rule behind the calls is not given here. The set was probably picked from earlier hits. The list shows a part of the results. Entries with a potency or affinity are not part of this list.

A short description of this assay: inhibitors in S. typhi counter-screen strain, dose response, counter-screen for PhoP regulon inhibitor project, fluorescence, 4 h (AID 2384). The settings on record: S. typhi GFP reporter counter-screen; series mostly up to 150 µM.
Turning to `CC1CC1C(=O)Nc1nc2ccc(S(C)(=O)=O)cc2s1` (stereo not given), the inhibition result was “inactive”.

Consider `Cc1ccc(N2C(=O)[C@@H]3[C@H](C2=O)[C@H]2C=CC=NN2[C@@H]3C(=O)Nc2ccc(Cl)cc2)cc1`, for which the inhibition entry is “inactive”.

Take `COc1ccccc1CNC(=O)Cn1c(=O)oc2cc(S(=O)(=O)N3CCCC3)ccc21`: the inhibition entry was “inactive”.

Regarding `Cc1ccc(NC(=O)c2sccc2C)cc1[N+](=O)[O-]`, the inhibition entry was “inactive”.

Consider `COc1cccc(NC(=O)COC(=O)Cc2ccccc2[N+](=O)[O-])c1`, for which the inhibition result is “inactive”.

`O=C(N/N=C/c1cccc(OCc2ccccc2)c1)c1cccs1`: the inhibition result was “inactive”.

Regarding `O=C(Nc1ccc(Cl)cc1)c1cccs1`, the inhibition result was “inactive”.

For the compound `Cc1ccc(NC2OC(CO)C(O)C(O)C2O)cc1` (stereo not given), the inhibition result was “inactive”.

Turning to `O=C1CC(NC(=O)C(F)(F)F)=NN1c1ccccc1`, the inhibition entry was “inactive”.

Take `Cc1nc2ccc(NC(=O)C(F)(F)F)cc2o1`: the inhibition entry is “inactive”.

Take `NS(=O)(=O)c1cc2c(cc1Cl)NC(Cc1ccccc1)NS2(=O)=O` (stereo not given): the inhibition result is “inactive”.

In the case of `CCOc1cc(S(=O)(=O)N2CCN(CC)CC2)ccc1Cl`, the inhibition result was “inactive”.

Consider `c1ccc2cc(CSCc3nc4ccccc4[nH]3)ccc2c1`, for which the inhibition result was “inactive”.

For the compound `CCOC(=O)C1CCN(C(=O)CCc2nc3ccccc3[nH]2)CC1`, the inhibition entry was “inactive”.

With `C#CCOCCOCCOCCNc1nc(N2CCN(C(=O)CCCCCCCCCCNC(=O)[C@H]([C@@H](C)CC)n3cc(CCCCN=C(N)N)nn3)CC2)nc(N2CCN(C(=O)CCCCCCCCCCNC(=O)[C@@H]([C@H](C)O)n3cc(C)nn3)CC2)n1`, the inhibition entry was “inactive”.

For `C#CCOCCOCCOCCNc1nc(N2CCN(C(=O)CCCCCCCCCCNC(=O)[C@@H](CCSC)n3cc(CCO)nn3)CC2)nc(N2CCN(C(=O)CCCCCCCCCCNC(=O)[C@H]([C@@H](C)CC)n3cc(CCCCCN)nn3)CC2)n1`, the inhibition result was “inactive”.

Consider `c1cc2c(cc1Oc1nc(N3CCOCC3)nc(N3CCOCC3)n1)OCO2`, for which the inhibition entry was “inactive”.

Regarding `COc1cc(CNC(=O)CCC(=O)N2C[C@H]3C[C@H](C2)c2cccc(=O)n2C3)cc(OC)c1OC`, the inhibition entry is “inactive”.

With `CC1(C)Cc2c(sc(NC(=O)COc3ccc(Cl)cc3)c2C(N)=O)C(C)(C)N1`, the inhibition entry was “inactive”.

Take `CCC(=O)N(Cc1cc2cc(OC)ccc2[nH]c1=O)c1ccc(C)cc1C`: the inhibition entry is “inactive”.

Usually inhibition stands for the percentage by which the read-out fell short of the control.
